# Measurements reported in PubChem BioAssay (NCI).
# Compounds without any hit were thinned out: in the full panel of roughly 83,000, 20% have a hit.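 Cells were grown in 96-well plates and exposed to the test compound at a single concentration for 48 hours; results are reported as percent growth, with values below 10 considered active.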 A number with no mark means an inactive call. Calls of active or inactive are those of the source.
# Test system: HL-60(TB) leukemia
# Test: NCI-60 one-dose screen, 48 h (100 = growth as untreated, 0 = no growth, -100 = all killed)
# Details: 10 µM unless noted
row,Structure (SMILES),growth
1,C[C@@H]1C(=O)N(C[C@H](Cc2ccccc2)NC(=O)OCc2ccccc2)[C@]1(Cc1ccccc1)C(=O)OCc1ccccc1,37.4%
2,Nc1ccc(Oc2c(F)c(F)c(Oc3ccc(N)cc3)c(F)c2F)cc1,76.9%
3,CN1CCc2c(sc3nc4n(-c5ccc(Cl)cc5)cnn4c(=O)c23)C1,105%
4,N#Cc1ccc(-n2nnc3ccccc32)cc1C#N,108%
5,CC(=O)O[C@H]1C[C@@]2(C)[C@@H](C[C@@H](O)[C@H]3[C@@]4(C)CC[C@H](N5CCCC5)[C@@H](C)[C@@H]4CC[C@@]32C)/C1=C(\CCC=C(C)C)C(=O)O,-74.3% (active)
6,C#C[C@]1(O)CC[C@H]2[C@@H]3CC=C4c5nc(Nc6ccccc6[N+](=O)[O-])sc5CC[C@]4(C)[C@H]3CC[C@@]21C,77.7%
7,COc1ccc(C(=O)C(C)C)c2ccccc12,78.9%
8,COc1ccc(/C=C2\CN(Cc3cn(CCCNc4ccnc5cc(Cl)ccc45)nn3)C/C(=C\c3ccc(OC)c(OC)c3)C2=O)cc1OC,-38% (active)
9,C=C1C(=O)O[C@H]2[C@H]1CC/C(COC(=O)NCCCCNC(=O)OC/C1=C/CC[C@@]3(C)O[C@H]3[C@H]3OC(=O)C(=C)[C@@H]3CC1)=C\CC[C@@]1(C)O[C@@H]21,-50.7% (active)
10,COc1cc2nccc(Oc3ccc(NC(=O)C4(C(=O)Nc5ccc(F)cc5)CC4)cc3)c2cc1O,54.5%
11,NS(=O)(=O)Oc1ccc(NC(=O)C2CCCCCC2)cc1,99.2%
12,CCOc1ccc(Br)cc1/C=N\N=C\c1cc(Br)ccc1OCC,73.2%
13,COc1cc2cc3c(nc2cc1OC)CCN3Cc1ccc(NC(=O)Nc2cc(C(F)(F)F)cc(C(F)(F)F)c2)cc1,81.5%
14,Cc1cccc(-n2c(C)nc3ccc(NC(=O)NCCCl)cc3c2=O)c1,113%
15,CO[C@H]1C[C@@H]2CC[C@@H](C)[C@@](O)(O2)C(=O)C(=O)N2CCCC[C@H]2C(=O)O[C@H]([C@H](C)C[C@@H]2CC[C@@H](OP(C)(C)=O)[C@H](OC)C2)CC(=O)[C@H](C)/C=C(\C)[C@@H](O)[C@@H](OC)C(=O)[C@H](C)C[C@H](C)\C=C/C=C/C=C/1C,76.4%
16,O=C1/C(=C/c2ccccc2O)C(=S)SN1Cc1ccco1,92%
17,COc1cc(/C=C/C(=O)N2CCN(C(=O)c3cc(OC)c(OC)c(OC)c3)CC2)ccc1OCCCN1C(=O)c2cccc3cccc(c23)C1=O,56.7%
18,Cn1c(COC(=O)NCCc2ccccn2)nc2c(N3CCOCC3)nc(Cl)nc21,-36.9% (active)
19,COC(=O)[C@]1(C)CCC[C@]2(C)c3ccc(C(C)C)cc3C(=O)[C@@H](Br)[C@@H]12,68.1%
20,C[C@@H]1N=C(c2ccc(Cl)cc2Cl)Nc2nc3ccccn3c2C1=O,0.461% (active)

row,Structure (SMILES),growth
1,CSc1ccc2c(c1)N(CCC1CCCCN1C)c1ccccc1S2 (stereo not given),86.1%
2,O=C(COc1cccc(/C=C2\CSc3ccc(Cl)cc3C2=O)c1)c1ccc(Cl)cc1,79.2%
3,CC(=O)Nc1cscc1NC(C)=O,96.7%
4,S=C(SSC(=S)N1CCOCC1)N1CCOCC1,98%
5,COC(=O)c1cc(-c2ccccc2)[nH]c1N/N=C/c1c(Cl)cccc1Cl,-42.9% (active)
6,CCN1C(=O)N(CC)C2C1N=C(SC)N2/N=C/C=C/c1ccccc1OC (stereo not given),-13.4% (active)
7,Oc1ccc(Cl)cc1Cc1cc(Cl)cc(Cl)c1O,-11.1% (active)
8,COc1ccc(-c2nc(SCCC(C)C)nc(N/N=C\c3ccccc3O)c2C#N)cc1,83.6%
9,CC(=O)Nc1sc2c(c1-c1nc3ccccc3s1)CNC2,28.4%
10,Clc1ccc(Nc2nc(Nc3ccccc3)nc(Nc3ccc(-c4cc(-c5ccc(Cl)cc5)on4)cc3)n2)cc1,55.3%
11,COC(=O)c1ccc(NC(=O)Nc2ccc(C(=O)OC)cc2)cc1,92.8%
12,O=C(N/N=C/c1ccccc1O)c1ccccc1O,4.12% (active)
13,CC(=O)NNC(=S)N/C=C/c1c(C)ccc([N+](=O)[O-])c1[N+](=O)[O-],99.9%
14,O=C(O)c1ccccc1C(=O)c1ccc(I)cc1,93.1%
15,COc1ccc(-c2cc(-c3ccc(OC)cc3)c3sc(=O)[nH]c3n2)cc1,84.7%
16,CCOC(=O)OCC(=O)[C@@]1(O)CC[C@H]2[C@@H]3CCC4=CC(=O)CC[C@]4(C)[C@H]3[C@@H](O)C[C@@]21C,108%
17,C=CCOC(=O)C1=C(C)N(CC)C(=O)N(CC)C1c1c(Cl)n(C)c2ccccc12 (stereo not given),96.9%
18,O=C1CC(c2nc3ccccc3[nH]2)CN1C1CCCCC1 (stereo not given),101%
19,C=C1C(=O)O[C@H]2[C@H]1CC/C(COC(=O)c1cccnc1N)=C\CC[C@@]1(C)O[C@@H]21,-3.64% (active)
20,CCOc1ccc(NC(=O)Nc2cc(C(C)C)ccc2C)cc1,95.2%
